Compound: Nc1ncnc2c1ncn2[C@@H]1O[C@H](COP(=O)(O)OP(=O)(O)OP(=O)(O)O)[C@@H](O)[C@H]1O [adenosine 5'-triphosphate]
Assay: log2 fold change of tryptic peptide abundance, ligand vs vehicle (limited proteolysis) (log2 ratio); higher = more trypsin-susceptible (destabilized)
Settings: ligand concentration: 5 mM; sample: E. coli desalted lysate; replicate design: treated before aliquoting
Procedure: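 HT-PELSA: desalted E. coli K-12 BW25113 lysate (with 12 mM MgCl2) incubated with 5 mM ATP (pH 7) or water for 30 min at 25 C, then a 4 min trypsin pulse at 22 C. Peptides were quantified by DIA-MS (4 replicates). Value is the peptide log2 fold change (treated/control); negative = stabilized. Scale: negative = ligand-stabilized region.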
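Note: lysate desalted by size exclusion to strip endogenous ATP, peptide intensities built from DIA-NN precursor signals, and peptides missing any value discarded before comparison.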

Sequence of UniProt P39310 (P39310 whole entry): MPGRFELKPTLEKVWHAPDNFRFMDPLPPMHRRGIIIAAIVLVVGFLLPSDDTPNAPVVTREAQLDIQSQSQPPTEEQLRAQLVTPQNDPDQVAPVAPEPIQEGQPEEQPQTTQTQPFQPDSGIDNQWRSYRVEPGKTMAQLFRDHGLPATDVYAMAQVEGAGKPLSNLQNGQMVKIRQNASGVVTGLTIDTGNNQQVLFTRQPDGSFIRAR
Sequence of UniProt P00582 (P00582 whole entry): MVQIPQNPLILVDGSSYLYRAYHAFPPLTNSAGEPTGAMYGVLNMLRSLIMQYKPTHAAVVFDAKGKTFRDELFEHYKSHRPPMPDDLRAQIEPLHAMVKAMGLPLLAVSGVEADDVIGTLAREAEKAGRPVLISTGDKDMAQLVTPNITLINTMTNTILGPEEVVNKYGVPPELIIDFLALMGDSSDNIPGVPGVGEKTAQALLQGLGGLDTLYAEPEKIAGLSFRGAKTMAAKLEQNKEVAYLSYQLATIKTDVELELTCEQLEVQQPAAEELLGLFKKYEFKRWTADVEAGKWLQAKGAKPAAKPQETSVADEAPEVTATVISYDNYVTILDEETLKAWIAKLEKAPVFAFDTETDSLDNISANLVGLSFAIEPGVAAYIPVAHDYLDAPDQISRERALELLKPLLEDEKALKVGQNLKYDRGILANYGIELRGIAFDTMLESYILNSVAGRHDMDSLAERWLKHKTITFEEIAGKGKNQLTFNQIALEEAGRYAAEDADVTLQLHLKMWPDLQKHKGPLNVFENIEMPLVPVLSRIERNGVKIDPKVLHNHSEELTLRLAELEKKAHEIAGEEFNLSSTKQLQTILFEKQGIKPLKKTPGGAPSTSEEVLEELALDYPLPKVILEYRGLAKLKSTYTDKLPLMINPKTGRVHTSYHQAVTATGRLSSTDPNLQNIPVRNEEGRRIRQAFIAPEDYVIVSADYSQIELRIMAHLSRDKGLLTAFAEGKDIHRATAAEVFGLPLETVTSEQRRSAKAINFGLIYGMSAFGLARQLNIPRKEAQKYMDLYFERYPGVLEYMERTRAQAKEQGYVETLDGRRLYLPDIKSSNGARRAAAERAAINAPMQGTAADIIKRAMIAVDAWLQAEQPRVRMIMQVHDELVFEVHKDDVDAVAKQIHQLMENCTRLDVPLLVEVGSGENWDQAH
Sequence of UniProt P00579 (P00579 whole entry): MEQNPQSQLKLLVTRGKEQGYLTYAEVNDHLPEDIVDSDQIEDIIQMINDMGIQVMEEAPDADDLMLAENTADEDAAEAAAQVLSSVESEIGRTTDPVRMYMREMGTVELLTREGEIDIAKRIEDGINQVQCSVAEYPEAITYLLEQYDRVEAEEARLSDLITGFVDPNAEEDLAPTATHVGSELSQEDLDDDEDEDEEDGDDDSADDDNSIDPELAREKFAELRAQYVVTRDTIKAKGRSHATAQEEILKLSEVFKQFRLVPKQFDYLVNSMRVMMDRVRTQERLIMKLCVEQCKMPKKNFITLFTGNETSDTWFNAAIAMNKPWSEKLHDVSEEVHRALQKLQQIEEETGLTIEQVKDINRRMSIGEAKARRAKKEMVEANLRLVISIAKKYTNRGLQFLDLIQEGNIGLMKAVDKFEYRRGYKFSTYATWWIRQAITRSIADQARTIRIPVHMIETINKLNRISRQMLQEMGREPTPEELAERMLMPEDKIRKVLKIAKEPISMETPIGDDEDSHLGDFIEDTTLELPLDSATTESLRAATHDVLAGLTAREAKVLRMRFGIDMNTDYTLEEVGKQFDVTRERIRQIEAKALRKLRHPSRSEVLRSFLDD
Sequence of UniProt P75736 (P75736 whole entry): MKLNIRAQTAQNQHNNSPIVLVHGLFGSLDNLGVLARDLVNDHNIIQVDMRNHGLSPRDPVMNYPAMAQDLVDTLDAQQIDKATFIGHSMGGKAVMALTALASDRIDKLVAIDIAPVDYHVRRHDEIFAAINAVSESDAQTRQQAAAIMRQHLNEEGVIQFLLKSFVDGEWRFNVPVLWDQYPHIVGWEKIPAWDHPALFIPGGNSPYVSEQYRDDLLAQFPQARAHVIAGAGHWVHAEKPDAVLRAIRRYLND
Sequence of UniProt P09147 (P09147 whole entry): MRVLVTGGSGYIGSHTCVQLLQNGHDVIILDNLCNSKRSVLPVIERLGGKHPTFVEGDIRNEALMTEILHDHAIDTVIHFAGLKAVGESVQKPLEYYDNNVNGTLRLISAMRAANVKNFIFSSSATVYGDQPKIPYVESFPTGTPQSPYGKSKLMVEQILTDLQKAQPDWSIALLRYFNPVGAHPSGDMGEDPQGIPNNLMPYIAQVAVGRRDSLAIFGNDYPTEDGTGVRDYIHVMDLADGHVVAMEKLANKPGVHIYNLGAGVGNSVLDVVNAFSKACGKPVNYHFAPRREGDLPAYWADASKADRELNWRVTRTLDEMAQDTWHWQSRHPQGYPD
Sequence of UniProt P13518 (P13518 whole entry): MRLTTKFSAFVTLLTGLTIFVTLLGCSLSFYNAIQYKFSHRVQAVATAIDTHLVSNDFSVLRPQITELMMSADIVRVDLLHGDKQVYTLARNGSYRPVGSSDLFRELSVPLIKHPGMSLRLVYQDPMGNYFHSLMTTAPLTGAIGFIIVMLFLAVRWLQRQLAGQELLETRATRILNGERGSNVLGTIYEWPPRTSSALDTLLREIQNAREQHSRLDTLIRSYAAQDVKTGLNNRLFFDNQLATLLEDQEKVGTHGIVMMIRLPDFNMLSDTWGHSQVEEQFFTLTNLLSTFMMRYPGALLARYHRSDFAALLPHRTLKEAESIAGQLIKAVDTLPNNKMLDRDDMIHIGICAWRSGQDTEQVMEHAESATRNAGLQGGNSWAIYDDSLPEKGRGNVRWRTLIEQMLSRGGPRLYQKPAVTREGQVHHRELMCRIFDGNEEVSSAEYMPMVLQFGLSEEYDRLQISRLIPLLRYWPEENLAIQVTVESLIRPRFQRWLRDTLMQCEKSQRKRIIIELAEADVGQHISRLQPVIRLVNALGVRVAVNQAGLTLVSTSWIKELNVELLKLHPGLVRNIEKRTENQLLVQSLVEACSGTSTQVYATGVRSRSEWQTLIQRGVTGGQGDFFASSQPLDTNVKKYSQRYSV
Sequence of UniProt P37617 (P37617 whole entry): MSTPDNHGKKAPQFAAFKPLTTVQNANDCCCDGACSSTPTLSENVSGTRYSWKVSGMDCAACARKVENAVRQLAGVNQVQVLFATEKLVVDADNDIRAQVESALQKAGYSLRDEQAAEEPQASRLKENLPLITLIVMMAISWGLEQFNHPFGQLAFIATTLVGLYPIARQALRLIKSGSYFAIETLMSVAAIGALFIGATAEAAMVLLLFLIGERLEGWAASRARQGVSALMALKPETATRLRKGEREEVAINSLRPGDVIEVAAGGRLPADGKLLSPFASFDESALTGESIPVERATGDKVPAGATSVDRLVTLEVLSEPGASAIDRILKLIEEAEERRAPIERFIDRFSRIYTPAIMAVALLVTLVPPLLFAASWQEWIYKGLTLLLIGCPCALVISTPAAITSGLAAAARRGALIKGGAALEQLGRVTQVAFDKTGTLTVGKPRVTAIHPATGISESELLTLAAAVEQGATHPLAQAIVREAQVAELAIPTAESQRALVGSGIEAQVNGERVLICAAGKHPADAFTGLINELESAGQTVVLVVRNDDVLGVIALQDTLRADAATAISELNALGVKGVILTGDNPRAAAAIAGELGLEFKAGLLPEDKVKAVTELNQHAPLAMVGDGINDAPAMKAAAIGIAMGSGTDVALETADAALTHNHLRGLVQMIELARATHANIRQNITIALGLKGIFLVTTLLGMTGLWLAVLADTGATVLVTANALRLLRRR
Sequence of UniProt P23331 (P23331 whole entry): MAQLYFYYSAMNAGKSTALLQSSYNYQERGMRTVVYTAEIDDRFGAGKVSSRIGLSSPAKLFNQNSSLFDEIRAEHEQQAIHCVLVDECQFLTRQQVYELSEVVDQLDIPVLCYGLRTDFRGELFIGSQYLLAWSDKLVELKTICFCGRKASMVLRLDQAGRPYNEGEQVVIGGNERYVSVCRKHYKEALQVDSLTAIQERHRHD
Sequence of UniProt P28903 (P28903 whole entry): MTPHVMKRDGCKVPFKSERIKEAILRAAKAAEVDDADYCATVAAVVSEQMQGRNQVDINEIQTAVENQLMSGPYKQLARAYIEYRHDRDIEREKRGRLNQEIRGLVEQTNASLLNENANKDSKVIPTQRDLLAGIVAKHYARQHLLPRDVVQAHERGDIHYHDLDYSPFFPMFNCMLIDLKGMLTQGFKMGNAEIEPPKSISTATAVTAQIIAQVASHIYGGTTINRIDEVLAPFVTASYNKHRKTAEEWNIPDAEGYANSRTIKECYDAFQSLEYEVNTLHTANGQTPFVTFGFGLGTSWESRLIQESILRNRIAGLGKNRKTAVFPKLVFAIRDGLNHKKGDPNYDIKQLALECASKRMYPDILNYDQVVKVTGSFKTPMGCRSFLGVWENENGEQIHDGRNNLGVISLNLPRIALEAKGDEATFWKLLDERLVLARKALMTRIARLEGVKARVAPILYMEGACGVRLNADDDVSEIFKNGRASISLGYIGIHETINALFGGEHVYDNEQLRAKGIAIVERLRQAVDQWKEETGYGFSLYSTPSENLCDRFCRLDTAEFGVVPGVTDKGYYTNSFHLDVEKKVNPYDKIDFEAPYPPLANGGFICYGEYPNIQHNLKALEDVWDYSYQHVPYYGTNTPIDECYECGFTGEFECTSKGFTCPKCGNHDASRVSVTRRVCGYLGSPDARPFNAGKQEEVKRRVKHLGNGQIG

Target	log2 fold change
UniProt P09147 (peptide sequence: REGDLPAYWADASKADR, peptide start residue: 292)	0.627
UniProt P39310 (peptide sequence: VWHAPDNFR, peptide start residue: 14)	-0.8
UniProt P00579 (peptide sequence: EPTPEELAER, peptide start residue: 477)	0.829
UniProt P28903 (peptide sequence: DGCKVPFK, peptide start residue: 9)	-0.869
UniProt P13518 (peptide sequence: LYQKPAVTR, peptide start residue: 414)	0.793
UniProt P27249 (peptide sequence: VEDLFIIATADRR, peptide start residue: 854)	0.328
UniProt P23331 (peptide sequence: TVVYTAEIDDR, peptide start residue: 33)	-1.64
UniProt P00582 (peptide sequence: QLNIPRK, peptide start residue: 776)	-3.24
UniProt P75736 (peptide sequence: SFVDGEWR, peptide start residue: 165)	-1.28
UniProt P37617 (peptide sequence: DEQAAEEPQASR, peptide start residue: 113)	2.93
